From article PMC5540273 (PLoS ONE, 2017)

Tests used:
ERK5 = tested on: T1, ERK5
T1 construct: gene MAPK7

FAK = tested on: T2, FAK
T2 construct: gene PTK2
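Further: kd values determined as follow-up on hits from a single-replicate KINOMEscan panel screen.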

## Cc1ccc(Oc2ccc(Nc3ncnc4cc[nH]c34)cc2C)cn1
ERBB2
  Kd: 6.5 nM
FLT1
  Kd: > 10000 nM

## O=C(Nc1n[nH]c2nc(-c3ccccc3)c(Br)cc12)C1CC1 [SB-708998]
ERK5
  Kd: > 10000 nM

## CCc1nc(-c2cccc(C)c2)c(-c2ccncc2)s1
FAK
  Kd: > 10000 nM

## O=C(NCc1cccs1)c1cc(C(=O)c2c(Cl)cccc2Cl)c[nH]1 [GW823670]
FAK
  Kd: > 10000 nM

## FC(F)(F)c1ccc(-c2ncn(CCCN3CCOCC3)c2-c2ccncc2)cc1 [SB-217780]
FGFR1
  Kd: > 10000 nM

## COc1cc(OC)cc(-c2cc3cnc(N)nc3nc2NC(=O)NC(C)(C)C)c1
FGFR1
  Kd: 66 nM
FGFR2
  Kd: 310 nM
FGFR3
  Kd: 110 nM

## COc1ccc(Nc2nccc(N3CCC(NS(=O)(=O)c4ccc(NC(C)=O)cc4)C3)n2)cc1 (stereo not shown) [GSK1379729]
FGFR4
  Kd: > 10000 nM

## Nc1ncnc2c1ncn2-c1cccc(F)c1 [SKF-97560]
FGFR4
  Kd: > 10000 nM

## COc1cc2nccc(Nc3ccc(OCc4ccc(NC(C)=O)cc4)cc3)c2cc1OC.Cl [GW440135]
FLT1
  Kd: 680 nM
FLT4
  Kd: 480 nM

## COc1ccc(-n2cnc3c(N)ncnc32)cc1 [SKF-97236]
FLT3
  Kd: 120 nM

## Cl.NS(=O)(=O)c1cccc(Nc2cc(-c3ccc(F)cc3)n[nH]2)c1 [GW824645]
FLT3
  Kd: 7.5 nM

## Cc1cccc(-c2cc(-c3c[nH]nc3-c3ccccn3)ccn2)c1 [GW679395]
GAK
  Kd: 130 nM

## OCCCNc1nccc(-c2c(-c3cccc(C(F)(F)F)c3)nn3cc(C(F)(F)F)ccc23)n1 [GW630813]
GRK1
  Kd: > 10000 nM

## CN1C(=O)C(Nc2cc(Cl)c(O)c(Cl)c2)=C(c2ccc(Cl)cc2)C1=O [SB-404321]
GRK4
  Kd: > 10000 nM

## CCn1c(-c2ccoc2)nc2cnccc21 [SB-733887]
GRK7
  Kd: > 10000 nM

## Nc1n[nH]c2nnc(-c3ccccc3)c(-c3ccccc3)c12 [GW554060]
HIPK2
  Kd: 410 nM

## Cn1c(=O)c(F)c(Nc2ccc(I)cc2F)c2c(=O)n(OC[C@H](O)CO)cnc21
HIPK4
  Kd: > 10000 nM

## COc1cc2ncn(-c3cc(OCc4ccncc4)c(C(N)=O)s3)c2cc1OC [GSK336313]
INSRR
  Kd: > 10000 nM
